Laboratory results published in PubChem BioAssay (NCI).
The panel holds about 79,000 compounds, 15% with a hit somewhere; the sample as a whole holds those more often. Cut-off read from the data, not from the text of the source: active = growth inhibition above about 70%; inactive = the rest.

Tests used:
[1] = NCI Yeast Anticancer Drug Screen. Data for the rad50 strain (AID 155);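 note: 0% = growth of vehicle-only cultures of the same strain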; settings: S. cerevisiae rad50 strain growth inhibition; at 50.0 µM; active compounds read high
Method in brief: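 Compounds were tested on a yeast strain with an engineered DNA damage repair alteration; the reported value is growth inhibition normalised to vehicle treatment.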

[2] = NCI Yeast Anticancer Drug Screen. Data for the mec2-1 strain (AID 157); settings: S. cerevisiae mec2-1 strain, at 50.0 µM, active compounds read high
Method in brief: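 Each compound was tested on mec2-1 yeast, a strain altered in DNA damage repair or cell cycle control. Growth inhibition is reported relative to vehicle.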

[3] = NCI Yeast Anticancer Drug Screen. Data for the sgs1 mgt1 strain (AID 161);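 note: 0% = growth of cultures given vehicle only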; settings: S. cerevisiae sgs1 mgt1 strain, at 50.0 µM, active compounds read high
Method in brief: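 Mutant yeast exposed to compound; growth scored against vehicle-only wells.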

[4] = NCI Yeast Anticancer Drug Screen. Data for the cln2 rad14 strain (AID 165);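 note: 0% = growth equal to vehicle treated cultures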; settings: S. cerevisiae cln2 rad14 strain, at 50.0 µM, active compounds read high
Method in brief: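 Test compounds were added to cln2 rad14 yeast cultures; inhibition of growth was then determined by comparison with vehicle treatment.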

[5] = NCI Yeast Anticancer Drug Screen. Data for the bub3 strain (AID 167); settings: S. cerevisiae bub3 mutant strain, at 50.0 µM, active compounds read high
Method in brief: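 Growth of a checkpoint-deficient yeast mutant is measured after compound exposure. Values represent inhibition relative to vehicle.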

[6] = NCI Yeast Anticancer Drug Screen. Data for the mlh1 rad18 strain (AID 175); settings: S. cerevisiae mlh1 rad18 strain growth inhibition; at 50.0 µM; active compounds read high
Method in brief: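 Inhibition values reflect reduced growth of mutant yeast versus vehicle-treated controls following compound exposure; the mutations affect DNA damage repair.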

Measured: growth inhibition

N=C(N=C(N)N)N1CCOCC1
inactive: [1] 8.95% | [2] 20.1% | [3] 9.75% | [4] 32.7% | [5] 30.1% | [6] -0.55%

CS/C(=C\c1ccc(C(=O)c2ccc(C)cc2)n1C)S(C)=O (stereo not drawn)
inactive: [1] 16.6% | [2] 15.2% | [3] 42.4% | [4] 11.1% | [5] -0.7% | [6] 35.5%

O=C(O)NC(c1ccccc1)C(NC(=O)c1ccccc1)c1ccccc1 (stereo not drawn)
inactive: [1] -0.45% | [2] -4.1% | [3] 5.75% | [4] 7.15% | [5] -7.35% | [6] 31.4%

O=c1[nH]c(=O)c2[nH]c(=O)[nH]c2[nH]1
inactive: [1] 8.35% | [2] -7.15% | [3] -13.5% | [4] 27.9% | [5] 7.25% | [6] -17.9%

O=S(=O)(N1CCOCC1)N1CCOCC1
inactive: [1] -3.9% | [2] -7.7% | [3] -3.55% | [4] -25.6% | [5] 25.6% | [6] 3.85%

Cn1nnnc1NN(c1nnnn1C)C1C=CCC=C1
inactive: [1] 6.4% | [2] -6% | [3] 0% | [4] -18% | [5] 1.95% | [6] -10.7%

COC(=O)C1c2ccccc2CC(=O)N1NC(=O)c1ccccc1 (stereo not drawn)
inactive: [1] -7.7% | [2] -2.95% | [3] -17.1% | [4] 4.5% | [5] 3.65% | [6] 16.6%

COc1ccccc1NC(=O)NCCCCCCNC(=O)Nc1ccccc1OC
inactive: [1] -25.6% | [2] -2.55% | [3] 2.1% | [4] -39.9% | [5] 0.85% | [6] 13.4%

Nc1ccc(Br)c2ccccc12
inactive: [1] 33.4% | [2] 22.1% | [3] 16.8% | [4] 19.4% | [5] 27.3% | [6] 46.4%

COC(=O)c1sc2ccccc2c1C
inactive: [1] -12.4% | [2] -3.6% | [3] -7.05% | [4] -54.9% | [5] -17.8% | [6] 10.7%

O=C1c2cccnc2-c2ncccc21
inactive: [1] 16.3% | [2] 0.55% | [3] -1.35% | [4] 9.8% | [5] 5.4% | [6] 24.1%

O=C1c2ccccc2C(=O)N1/N=C\c1ccc(O)cc1
inactive: [1] 6.8% | [2] -3.6% | [3] 7.6% | [4] 12.9% | [5] 0.95% | [6] 33.5%

O=C(CC(c1ccccc1)C(Br)(c1ccccc1)[N+](=O)[O-])c1ccccc1 (stereo not drawn)
inactive: [1] 11.8% | [2] -0.45% | [3] -2.75% | [4] 22.2% | [5] -3.4% | [6] -5.8%

O=C1c2ccccc2-c2cc(Cl)c(Cl)cc21
inactive: [1] 13.4% | [2] 2.1% | [3] 13.7% | [4] 17.1% | [5] -1.8% | [6] -22.2%

C=C1CCC/C(=N\Nc2ccc([N+](=O)[O-])cc2[N+](=O)[O-])C12CCCC2
inactive: [1] -2.45% | [2] 3.45% | [3] -4.65% | [4] -11.6% | [5] 1.15% | [6] -1.35%

Cc1ccc(NC(=O)CSc2nnc(-c3ccc(N=Cc4ccc(Cl)cc4)cc3)o2)cc1
inactive: [1] 2.3% | [2] -36.9% | [3] 12.5% | [4] -59.8% | [5] -15.8% | [6] 18.6%

Cc1c(-c2ccc(Cl)cc2)n[nH]c1-c1[nH]nc(-c2ccc(Cl)cc2)c1C
inactive: [1] -2.3% | [2] -1.95% | [3] -26.1% | [4] 3.75% | [5] -11.4% | [6] -1.9%

O=C(O)/C=C/c1ccc(O)c(O)c1
inactive: [1] 18.3% | [2] -7.15% | [3] 0.5% | [4] 9.9% | [5] 7.25% | [6] 7.65%

O=c1[nH]nnc2cc(Cl)ccc12
inactive: [1] 0% | [2] 6.15% | [3] -4.65% | [4] -12.2% | [5] 2% | [6] -1.3%

O=C(O)CCCCc1ccc2ccccc2c1
inactive: [1] 4% | [2] 15.4% | [3] 16.4% | [4] 29.2% | [5] 5.95% | [6] 26.8%

CC(=O)Oc1cc(C)c(OC(C)=O)c(C)c1C
inactive: [1] -12.8% | [2] -27.4% | [3] -2.15% | [4] -9.3% | [5] 10.3% | [6] 6.3%

CC(=O)NC1CCC(Cc2ccccc2)CC1 (stereo not drawn)
inactive: [1] 6.2% | [2] -7.65% | [3] -11.3% | [4] -93.3% | [5] -22.3% | [6] -3.9%

COc1cc2c3c(c1)nc(C)n3C(=O)C(c1ccccc1)S2 (stereo not drawn)
inactive: [1] -17.6% | [2] -5.3% | [3] -26.3% | [4] 4.1% | [5] 21.6% | [6] -23.6%

OC12c3ccccc3C1CCCCCCCCCC21OCCO1 (stereo not drawn)
inactive: [1] -21.5% | [2] -2.45% | [3] -40.6% | [4] 5.05% | [5] -19.1% | [6] -27.8%

CCCCCCCC/C=C/CCCCCCCC(=O)NN(C)C
inactive: [1] -1.4% | [2] -7.6% | [3] -0.5% | [4] -59.2% | [5] -3.95% | [6] -11.3%

CC1CCCNC1C (stereo not drawn)
inactive: [1] -21% | [2] -24.1% | [3] -11.1% | [4] -29% | [5] -3.25% | [6] 8.25%

O=C1NC(=O)c2ccc(Br)c3cccc1c23
inactive: [1] 17.9% | [2] 18.9% | [3] 16.1% | [4] 21.6% | [5] 19.9% | [6] 1.75%

Cc1ccc(Nc2ccc(O)c3c2C(=O)c2ccccc2C3=O)cc1
inactive: [1] -17.9% | [2] -3.6% | [3] 5.45% | [4] -29.6% | [5] 16.1% | [6] 15.5%

CC(=O)c1c(O)cccc1O
inactive: [1] -11.8% | [2] -13.8% | [3] -1.75% | [4] 8.7% | [5] 8.7% | [6] -3.75%

CC(C)CCCC(C)C1CCC2C3CCC4CC5(C)C(CC4(C)C3CCC12C)C(=O)C5(Cl)Cl (stereo not drawn)
inactive: [1] 13.2% | [2] -2.7% | [3] -22.4% | [4] 0% | [5] -3.55% | [6] -27.9%

O=C(NC(=O)c1ccccc1[N+](=O)[O-])Nc1ccc(Oc2ncc(Cl)cn2)c(C(F)(F)F)c1
inactive: [1] 17.1% | [2] -23.6% | [3] 7.4% | [4] -17.1% | [5] 0.5% | [6] -54.6%

ClC(Cl)(Cl)C(N1CCN(c2ccccc2)CC1)N1CCN(c2ccccc2)CC1
inactive: [1] 8.95% | [2] -34% | [3] -29.4% | [4] -38.5% | [5] -25.9% | [6] -17.6%

Cc1c(O)cc(O)c(C)c1C
inactive: [1] -0.3% | [2] -23.3% | [3] -8.6% | [4] -2% | [5] 9.8% | [6] -8.65%

Clc1ccccc1C(Nc1nc2ccccc2s1)Nc1nc2ccccc2s1
inactive: [1] 13.3% | [2] 0.8% | [3] -10.9% | [4] 4.65% | [5] -2% | [6] 17.4%

CC(C)CC(O)CC(C)C
inactive: [1] 1.25% | [2] -25.1% | [3] -0.75% | [4] 28.4% | [5] -15.3% | [6] 19.8%

CC1=C(C[Si](C)(C)C)CC(CO[Si](C)(C)C(C)(C)C)C2C(=O)N(C(=O)c3ccccc3)C(Cc3ccccc3)C12 (stereo not drawn)
inactive: [1] 21.6% | [2] 5.7% | [3] 2.05% | [4] -4.25% | [5] -3.95% | [6] 23.4%

CN=C(NC#N)NCc1ccccc1
inactive: [1] 7.05% | [2] 7.35% | [3] -2.6% | [4] 10.1% | [5] 20.8% | [6] 8.45%

Nc1ccc2ccccc2c1[N+](=O)[O-]
inactive: [1] 25.9% | [2] 10.1% | [3] 37.6% | [4] 17.5% | [5] 14.9% | [6] 39.3%
